About 14,000 (4.5%) of roughly 310,000 compounds showed an effect of 50% or more. The effect is printed as a negative number. This is one part of a sample in which strong results are shown more often than they occur.
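Further: peak tail current of the secondary pulse compared with the same well before compound.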

The target of the experiment is human ether-à-go-go-related gene (hERG) potassium channel (human, UniProt Q12809). The experiment in a line: primary screen, population patch clamp on CHO cells stably expressing hERG; higher = less effect of the substance.
human ether-à-go-go-related gene (hERG) potassium channel, sequence (Q12809 whole entry, looked up): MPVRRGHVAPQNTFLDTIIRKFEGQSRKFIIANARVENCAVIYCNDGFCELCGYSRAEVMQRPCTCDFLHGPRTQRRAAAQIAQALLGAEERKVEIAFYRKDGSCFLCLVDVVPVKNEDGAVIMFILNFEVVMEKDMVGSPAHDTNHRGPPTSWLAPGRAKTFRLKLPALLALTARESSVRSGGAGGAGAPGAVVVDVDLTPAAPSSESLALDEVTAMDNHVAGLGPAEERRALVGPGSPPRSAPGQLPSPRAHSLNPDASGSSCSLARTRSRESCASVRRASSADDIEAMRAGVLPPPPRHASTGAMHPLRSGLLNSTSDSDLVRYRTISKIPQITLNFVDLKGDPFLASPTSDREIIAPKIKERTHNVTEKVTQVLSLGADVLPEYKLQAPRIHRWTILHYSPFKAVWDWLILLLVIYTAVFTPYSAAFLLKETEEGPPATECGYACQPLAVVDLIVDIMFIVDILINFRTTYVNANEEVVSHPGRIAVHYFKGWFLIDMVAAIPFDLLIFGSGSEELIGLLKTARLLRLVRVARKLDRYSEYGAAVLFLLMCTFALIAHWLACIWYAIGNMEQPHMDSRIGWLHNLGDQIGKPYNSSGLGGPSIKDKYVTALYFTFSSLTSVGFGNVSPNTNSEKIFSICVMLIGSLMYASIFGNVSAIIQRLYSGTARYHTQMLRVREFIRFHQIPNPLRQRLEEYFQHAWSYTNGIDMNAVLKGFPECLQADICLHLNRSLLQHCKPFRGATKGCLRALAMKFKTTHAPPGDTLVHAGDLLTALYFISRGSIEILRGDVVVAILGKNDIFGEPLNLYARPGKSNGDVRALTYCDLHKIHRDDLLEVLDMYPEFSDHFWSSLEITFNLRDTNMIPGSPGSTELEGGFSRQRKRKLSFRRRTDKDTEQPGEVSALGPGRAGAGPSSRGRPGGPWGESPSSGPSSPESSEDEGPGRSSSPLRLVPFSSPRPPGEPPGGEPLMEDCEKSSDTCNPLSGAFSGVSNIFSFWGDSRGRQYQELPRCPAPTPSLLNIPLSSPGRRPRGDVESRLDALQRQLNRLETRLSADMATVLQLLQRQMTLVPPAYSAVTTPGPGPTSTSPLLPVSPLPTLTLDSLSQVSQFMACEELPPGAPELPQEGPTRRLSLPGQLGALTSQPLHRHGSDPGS
Regarding `O=C1C2CCCN2C(=O)N1CCCCN1CCN(c2ccc(F)cc2)CC1` (stereo not drawn), the “hERG current change (%, negative = inhibition) at 10uM” value is given as -43.2%.

Regarding `COCC1CCCCN1Cc1cn[nH]c1-c1ccc(OC)cc1OC` (stereo not drawn), the “hERG current change (%, negative = inhibition) at 10uM” value is recorded as -25.5%. The same measure for `Fc1cccc(Cc2noc(CN3CCOCC3)n2)c1`: 11.4%; for `CCCS(=O)(=O)N1CCN(Cc2ccncc2)CC1.O=C(O)C(=O)O`: 10.8%; for `Cc1cccc(COc2ccc(/C=N/NC(=O)c3nnn(-c4nonc4N)c3C)cc2)c1`: 15.3%.

Take `CS(=O)(=O)O.CSc1ccc2c(c1)C(N1CCN(C)CC1)Cc1ccccc1S2` (stereo not drawn): the “hERG current change (%, negative = inhibition) at 10uM” value was -65.9%.

`Cc1ccc(C(=O)C2CCN(CC(=O)NCc3ccc(F)cc3)CC2)cc1`: the “hERG current change (%, negative = inhibition) at 10uM” value is on record as -53.3%. For `O=C(O)c1ccc(NS(=O)(=O)c2ccc(N3CCCC3)c([N+](=O)[O-])c2)cc1`, the “hERG current change (%, negative = inhibition) at 10uM” value amounted to 11.3%. Regarding `Cc1cccc(C(=O)NN2C(=O)C3C(c4ccccc4)C=CC(c4ccccc4)C3C2=O)c1` (stereo not drawn), the “hERG current change (%, negative = inhibition) at 10uM” value is 3.83%. The same measure for `CCOc1ccccc1C1CC(=O)NC2=C1C(=O)CCC2` (stereo not drawn): 13.6%. With `CC1c2cccn2CCN1S(=O)(=O)c1ccccc1` (stereo not drawn), the “hERG current change (%, negative = inhibition) at 10uM” value is on record as 5.9%. The same measure for `COc1ccc(CN2CCN(c3ccccn3)CC2)c(OC)c1`: -75.9%. Turning to `Cc1cccn2c(=O)c3cc(C(=O)NCC4CCCO4)c(=N)n(CCN4CCOCC4)c3nc12` (stereo not drawn), the “hERG current change (%, negative = inhibition) at 10uM” value was -69.4%. The same measure for `Cc1ccc(N2CCN(C(=O)c3nn(C)c4c3CS(=O)(=O)c3ccccc3-4)CC2)c(C)c1`: -3%; for `CCNC(=O)CSc1nnc(-c2ccccc2)n1-c1ccc(OCC)cc1`: -62.8%; for `COc1ccc(C(=O)NCCC2=CCCCC2)cc1OC`: -3.21%. The same measure for `O=C(NCc1ccco1)c1ccc(S(=O)(=O)c2cccc(S(=O)(=O)N3CCOCC3)c2)cc1`: 2.58%; for `O=C(CS(=O)c1cccc(C(F)(F)F)c1)Nc1ccc(Cl)cc1Cl` (stereo not drawn): 8.83%. The same measure for `NC(=O)C1CCN(c2cc(Cl)ccc2[N+](=O)[O-])CC1`: 3.89%. For `O=C(O)C1C2CCC(O2)C1C(=O)Nc1ccc(F)c(F)c1` (stereo not drawn), the “hERG current change (%, negative = inhibition) at 10uM” value was determined as 26.5%. With `N#Cc1ccc(S(=O)(=O)N2CCCN(c3nc4ccc(Cl)cc4s3)CC2)cc1`, the “hERG current change (%, negative = inhibition) at 10uM” value was -70.3%. For the compound `CCOC(=O)c1sc(NC(=O)CSc2nncn2C)nc1C`, the “hERG current change (%, negative = inhibition) at 10uM” value came to 9.68%. `CN1C(=O)N2CN(C3CCCCC3)CN3C(=O)N(C)C1C23` (stereo not drawn): the “hERG current change (%, negative = inhibition) at 10uM” value is given as 9.88%. With `Cc1ccc(N(CC(=O)N2CCN(Cc3ccccc3)CC2)S(C)(=O)=O)cc1C`, the “hERG current change (%, negative = inhibition) at 10uM” value was -7.28%. On to `Clc1ccc(Nc2ccc(-n3ccnc3)nn2)cc1Cl`, for which the “hERG current change (%, negative = inhibition) at 10uM” value is listed as -9.9%.

With `CN(O)/C=c1/ccc2c(n1)C(=O)C=CC=2`, the “hERG current change (%, negative = inhibition) at 10uM” value is -8.33%. As for `COCCCNC(=O)c1ccc(CS(=O)(=O)c2ccccc2C)o1`, the “hERG current change (%, negative = inhibition) at 10uM” value is recorded as 7.74%. The same measure for `CCN(CC)CC(=O)c1c[nH]c2ccc(OC)cc12`: -22.9%; for `Cc1ccc(-c2nnc(Cc3ccc(Cl)cc3)o2)cc1`: 8.63%. On to `CCn1c(CNc2ccc(Cl)cc2)nnc1SCC(=O)OC1CCCCC1`, for which the “hERG current change (%, negative = inhibition) at 10uM” value was -37%.

As to `COc1ccc(/C=N/NC(=O)c2cccc([N+](=O)[O-])c2)cc1OS(=O)(=O)c1ccc(C)cc1`, the “hERG current change (%, negative = inhibition) at 10uM” value came out at -16.1%. `CCCCP(=O)(CCCC)Cc1ccccc1O`: the “hERG current change (%, negative = inhibition) at 10uM” value was 13.9%. The same measure for `CC(C)(C)c1nc2ccc([N+](=O)[O-])cc2[nH]1`: -77.7%; for `CCSc1nc2cc(OC)c(OC)cc2c(=O)n1CC`: -2.16%; for `O=C(Cc1ccc([N+](=O)[O-])cc1)OCc1ccc([N+](=O)[O-])cc1`: 19.2%. For `CCc1nc(Nc2ccc(O)cc2)c2oc3ccccc3c2n1.Cl`, the “hERG current change (%, negative = inhibition) at 10uM” value amounted to -13.6%. The same measure for `CCOc1ccc(N(CC(=O)Nc2cccnc2)S(=O)(=O)c2ccc(C)cc2)cc1`: -5.5%; for `N#Cc1ccc(CSc2nnc(-c3ccccn3)n2-c2ccc(Cl)cc2)cc1`: -51.8%. For `CCN1CCCC1CNC(=O)C1CCN(Cc2nc(-c3cccc(Br)c3)oc2C)CC1` (stereo not drawn), the “hERG current change (%, negative = inhibition) at 10uM” value is listed as -9.4%. The same measure for `CC(C)C(=O)Nc1ccc(S(=O)(=O)N2CCC(c3nc4ccccc4[nH]3)CC2)cc1`: -42.7%; for `COc1ccc(CN2C[C@H](C)[C@@H](CC(=O)NCc3ccccc3)C2=O)cc1`: -10.7%. For the compound `COc1ccc(CNC(=O)c2n[nH]c3ccccc23)cc1OC`, the “hERG current change (%, negative = inhibition) at 10uM” value is given as 11.6%. On to `CCC(C)NCCC(=O)Nc1ccc(Cl)c(S(=O)(=O)Nc2ccc(Cl)cc2)c1` (stereo not drawn), for which the “hERG current change (%, negative = inhibition) at 10uM” value is recorded as -53.6%. In the case of `Cl.Fc1ccccc1CNCCC(Cc1ccccc1)c1ccc2c(c1)OCO2` (stereo not drawn), the “hERG current change (%, negative = inhibition) at 10uM” value is listed as -50.6%. On to `CC(C)(C)c1ccccc1OCCOCCN1CCCCCC1.O=C(O)C(=O)O`, for which the “hERG current change (%, negative = inhibition) at 10uM” value is listed as -39.1%. The same measure for `O=C(c1sc2cccc(Cl)c2c1Cl)N1CCN(CCc2ccccn2)CC1`: -28.9%. With `O=c1c2cc(NC(=S)NCCCN3CCC(Cc4ccccc4)CC3)ccc2nc2n1CCCCC2`, the “hERG current change (%, negative = inhibition) at 10uM” value is listed as -82.1%.

Regarding `NC(=O)CSc1nnnn1-c1ccccc1Cl`, the “hERG current change (%, negative = inhibition) at 10uM” value was found to be 6.07%. With `CCCOc1cccc(NC(=O)OC2CCN(C)CC2)c1.O=C(O)/C=C/C(=O)O`, the “hERG current change (%, negative = inhibition) at 10uM” value is -15.7%. The same measure for `COc1ccc(/C=C/C(=O)OCC(=O)NCc2ccco2)cc1OC`: -72%; for `COc1cc2c(cc1OC)CN(c1ccc(C(F)(F)F)cn1)CC2`: 15.9%; for `CN1CCc2c(sc(NC(=O)c3ccc4ccccc4c3)c2C(N)=O)C1.Cl`: -5.05%. The same measure for `COc1ccc(-n2c(-c3cccc(OC)c3)nc(=S)c3c2CCCC3)cc1`: 8.47%; for `O=C(NCc1ccc2c(c1)OCO2)c1ccc(CS(=O)Cc2cccc(Cl)c2)o1` (stereo not drawn): -23.6%; for `COc1cccc(C2CC(c3ccccc3)Nc3nc(N)nn32)c1` (stereo not drawn): -7.93%. The same measure for `O=C(O)CN1CCN(c2ncc(C(F)(F)F)cc2Cl)CC1`: 11.6%. Regarding `CC(C)NC(=O)c1ccc(CN2CCC(Cc3ccccc3)CC2)cc1`, the “hERG current change (%, negative = inhibition) at 10uM” value was -37.2%. The same measure for `CNc1nnc(-c2ccncc2)s1`: -0.587%; for `CCN(CC)C(=O)c1c[nH]c2ccc(S(=O)(=O)Nc3cc(C)cc(C)c3)cc2c1=O`: -0.741%. In the case of `CN1CCN(C(=O)C2=C[C@H](C3CC3)C[C@H](OCc3ccc(CO)cc3)O2)CC1`, the “hERG current change (%, negative = inhibition) at 10uM” value is given as -1.42%. The same measure for `CN(C)c1ccc(CNc2ncc(Br)cc2Br)cc1`: -3.62%. Consider `CCN(C(=O)c1cc2c(=O)n3cccc(C)c3nc2n1CCCOC)C1CCCCC1`, for which the “hERG current change (%, negative = inhibition) at 10uM” value was -44.1%. Regarding `CCOC(=O)c1nnn(-c2nonc2N)c1CN(CC)CC`, the “hERG current change (%, negative = inhibition) at 10uM” value stood at -7.44%. The same measure for `CCOc1cccc(=[NH+]C2CCCCC2)c2c(C)n(C)c(C)c12.[O-][Cl+3]([O-])([O-])[O-]`: -70.3%; for `O=C(Oc1ccc([N+](=O)[O-])cc1)N1CCC(N2CCCCC2)CC1`: -65.4%. The same measure for `CC(Sc1ncc(C(F)(F)F)cc1Cl)C(=O)NC(N)=O` (stereo not drawn): 0.58%; for `COC1(OC)N=C(N)C2(C#N)C(c3ccccc3)NC(C)=CC12C#N` (stereo not drawn): 2.16%; for `COc1ccc(OC)c(S(=O)(=O)N2CCC(C(=O)NCc3ccncc3)CC2)c1`: 16.4%.

Turning to `COc1cc2nc(CN3CCN(C(c4ccccc4)c4ccccc4)CC3)[nH]c(=O)c2cc1OC`, the “hERG current change (%, negative = inhibition) at 10uM” value worked out at 1.59%.

For the compound `CN1CCN(C(=O)OC2c3nccnc3C(=O)N2c2ccc(Cl)cn2)CC1` (stereo not drawn), the “hERG current change (%, negative = inhibition) at 10uM” value is 13.9%. The same measure for `O=S(=O)(N/N=C\c1ccc(-c2ccccc2Cl)o1)c1ccccc1`: 10.4%.

As to `Cc1c(Cl)cccc1NC(=O)CSc1sc2c(O)cc(=O)[nH]c2c1C#N`, the “hERG current change (%, negative = inhibition) at 10uM” value stood at -2.45%.

As for `CC(=O)N1CCC2(CC1)CC(=O)c1cc(OCC(=O)N3CCCC3)ccc1O2`, the “hERG current change (%, negative = inhibition) at 10uM” value is recorded as 9.03%. The same measure for `Cc1ccc2cc(NC(=O)c3cccc(F)c3)ccc2n1`: 0.701%.

Take `CCOc1ccc(CCNC(=O)c2nnc(Cc3ccc(F)cc3)o2)cc1OCC`: the “hERG current change (%, negative = inhibition) at 10uM” value is reported as -1.78%.

With `Cc1cc(C(=O)N2CCCC(CCC(=O)N3CCN(c4ccccn4)CC3)C2)c(C)o1` (stereo not drawn), the “hERG current change (%, negative = inhibition) at 10uM” value is given as -9.16%. The same measure for `NNC(=O)c1ccc(Oc2cc(Cl)cc(Cl)c2)o1`: 1.1%; for `O=C(O)/C=C/C(=O)N1CCN(c2ccccc2F)CC1`: 7.85%.

As to `O=C(c1nc2ccccn2c1CN1CCCC(OCc2ccccc2)C1)N1CCCC1` (stereo not drawn), the “hERG current change (%, negative = inhibition) at 10uM” value is listed as -44.8%.

As for `CNc1c([N+](=O)[O-])cnn1-c1cccc(Cl)n1`, the “hERG current change (%, negative = inhibition) at 10uM” value amounted to 14.4%. The same measure for `COc1ccccc1N1CCN(C(=O)c2cc(-c3ccc(F)cc3)on2)CC1`: 19.1%; for `CCCC(=O)Nc1ccc2c(c1)nc(CN1CCN(C(=O)OCC)CC1)n2CC`: 9.54%. As for `COc1ccc(C(=O)c2coc3ccc(O)c(CN(C)C)c23)cc1`, the “hERG current change (%, negative = inhibition) at 10uM” value is recorded as -57.9%. Take `CC(C)n1c(=O)c(C=Nc2ccc(F)cc2)c(O)n(Cc2ccco2)c1=O`: the “hERG current change (%, negative = inhibition) at 10uM” value is reported as -19.7%. The same measure for `COc1ccc(CCNC(=O)CCC(=O)N2CCN(S(=O)(=O)c3ccccc3)CC2)cc1OC`: 4.4%. `CC/C=C/C(=O)N1CC2(CC(c3cccc(NC(=O)CC)c3)=NO2)C[C@H]1C(N)=O` (stereo partly drawn): the “hERG current change (%, negative = inhibition) at 10uM” value is given as 13.6%.

As to `CCOC(=O)CNC(=O)Cn1cnc2c(nnn2-c2cccc(OC)c2)c1=O`, the “hERG current change (%, negative = inhibition) at 10uM” value is on record as 17.5%.
